Measurements reported in PubChem BioAssay (NCATS).
Inconclusive results are not listed. Activity calls are given as the source filed them. Calls follow the shape of the dose curve; as a rule, active = well fitted curve in the direction sought with a large enough effect; inconclusive = small, poorly fitted or top-dose-only effect, or another doubt; inactive = no such curve, though single readings can be large; an effect the other way counts as inactive or inconclusive. Non-standard residues stand in square brackets, D forms with d. Residues, ends and D or L forms follow the SMILES beside them. *: point of attachment. Nva = CCC[C@H](N)C(=O)O; Cbz = O=C(OCc1ccccc1)*

Columns and labels:
[1] = qHTS of pediatric cancer cell lines to identify multiple opportunities for drug repurposing: Confirmatory screen for NB-EBc1 cells (AID 1347115);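 also: cells exposed to compound for 48 h before the viability read; nearly all actives have a fitted effect of over 45% in size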; also: potency is read from the fitted curve at half-maximal effect
How it was run: (§1)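 Cells (500-1,000/well) rested 5 h, then received compounds for 48 h; metabolically active cells were measured by CellTiter-Glo luminescence. Final concentrations spanned up to 46 µM (MIPE, 11-point) or 0.59 nM-46 µM (NPC, 8-point) in primary screens, 11-point in follow-ups.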

[2] = qHTS of pediatric cancer cell lines to identify multiple opportunities for drug repurposing: Confirmatory screen for SJ-GBM2 cells (AID 1347116); also: nearly all actives have a fitted effect of over 60% in size; also: potency is read from the fitted curve at half-maximal effect
How it was run: (§2)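 Viability measured as metabolically active cells via CellTiter-Glo luminescence following 48 hours of compound exposure, 11-point dilutions in confirmatory testing. 500-1,000 cells/well plated 5 hours before dosing; controls were DMSO and 2.3 µM bortezomib.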

[3] = qHTS of pediatric cancer cell lines to identify multiple opportunities for drug repurposing: Confirmatory screen for BT-37 cells (AID 1347117); conditions: BT-37 pediatric cancer cells, viability; activity change, negative = cytotoxic: at 45.9 µM (top of the series); also: nearly all actives have a fitted effect of over 55% in size; also: potency is read from the fitted curve at half-maximal effect
How it was run: as §1

[4] = qHTS of pediatric cancer cell lines to identify multiple opportunities for drug repurposing: Confirmatory screen for TC32 cells (AID 1347118);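 also: cells exposed to compound for 48 h before the read; nearly all actives have a fitted effect of over 65% in size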; also: potency is read from the fitted curve at half-maximal effect
How it was run: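 qHTS, TC32, 48 h drug treatment, CellTiter-Glo luminescence as a proxy for metabolically active cells; primary top concentration 46 µM (MIPE 11-pt, NPC 8-pt); confirmatory 11-pt.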

[5] = qHTS of pediatric cancer cell lines to identify multiple opportunities for drug repurposing: Confirmatory screen for MG 63 (6-TG R) cells (AID 1347119); also: nearly all actives have a fitted effect of over 55% in size; also: potency is read from the fitted curve at half-maximal effect
How it was run: as §1

[6] = qHTS of pediatric cancer cell lines to identify multiple opportunities for drug repurposing: Confirmatory screen for control Hh wild type fibroblast cells (AID 1347121); also: nearly all actives have a fitted effect of over 70% in size
How it was run: as §1

[7] = qHTS of pediatric cancer cell lines to identify multiple opportunities for drug repurposing: Confirmatory screen for Rh30 cells (AID 1347126); also: nearly all actives have a fitted effect of over 55% in size; also: potency is read from the fitted curve at half-maximal effect
How it was run: as §1

[8] = qHTS of pediatric cancer cell lines to identify multiple opportunities for drug repurposing: Confirmatory screen for Saos-2 cells (AID 1347127); also: nearly all actives have a fitted effect of over 60% in size; also: potency is read from the fitted curve at half-maximal effect
How it was run: as §1

[9] = qHTS of pediatric cancer cell lines to identify multiple opportunities for drug repurposing: Confirmatory screen for U-2 OS cells (AID 1347122); also: nearly all actives have a fitted effect of over 65% in size; also: potency is read from the fitted curve at half-maximal effect
How it was run: as §1

[10] = qHTS of pediatric cancer cell lines to identify multiple opportunities for drug repurposing: Confirmatory screen for RD cells (AID 1347124);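 also: cells exposed to compound for 48 h before viability readout; nearly all actives have a fitted effect of over 65% in size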; also: potency is read from the fitted curve at half-maximal effect
How it was run: as §1

[11] = qHTS of pediatric cancer cell lines to identify multiple opportunities for drug repurposing: Confirmatory screen for Rh18 cells (AID 1347125); also: nearly all actives have a fitted effect of over 55% in size; also: potency is read from the fitted curve at half-maximal effect
How it was run: as §1

[12] = qHTS of pediatric cancer cell lines to identify multiple opportunities for drug repurposing: Confirmatory screen for SK-N-SH cells (AID 1347129);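 also: cells exposed to compound for 48 h before viability read; nearly all actives have a fitted effect of over 60% in size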; also: potency is read from the fitted curve at half-maximal effect
How it was run: as §1

[13] = system: Zika virus NS2B-NS3 protease; assay: Primary screen GU AMC qHTS for Zika virus inhibitors (AID 1347154); also: nearly all actives have a fitted effect of over 70% in size
How it was run: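 Fluorogenic AMC-substrate cleavage by noncovalent NS2B-NS3 protease complex (25 nM, pH 8.0 Tris buffer with Tween 20) followed for 15 minutes at room temperature (~20% conversion). Percent inhibition from ex340/em450 signal change, fitted by 4-parameter Hill equation.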

[14] = qHTS of pediatric cancer cell lines to identify multiple opportunities for drug repurposing: Confirmatory screen for Rh41 cells (AID 1347123);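 also: 48 h compound exposure; nearly all actives have a fitted effect of over 60% in size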; also: potency is read from the fitted curve at half-maximal effect
How it was run: as §1

[15] = qHTS of pediatric cancer cell lines to identify multiple opportunities for drug repurposing: Confirmatory screen for OHS-50 cells (AID 1347128); also: potency is read from the fitted curve at half-maximal effect
How it was run: as §1

[16] = qHTS of pediatric cancer cell lines to identify multiple opportunities for drug repurposing: Confirmatory screen for DAOY cells (AID 1347114); also: potency is read from the fitted curve at half-maximal effect; nearly all actives have a fitted effect of over 65% in size
How it was run: as §2

| Structure (SMILES) | Potency [1] | Potency [2] | Potency [3] | Potency [4] | Potency [5] | Potency [6] | Potency [7] | Potency [8] | Potency [9] | Potency [10] | Potency [11] | Potency [12] | Potency [13] | Potency [14] | Potency [15] | Potency [16] |
| --- | --- | --- | --- | --- | --- | --- | --- | --- | --- | --- | --- | --- | --- | --- | --- | --- |
| CN(CC(=O)N(Cc1ccc(C2CCCCC2)cc1)c1ccc(C(=O)O)c(O)c1)S(=O)(=O)c1c(F)c(F)c(F)c(F)c1F | inactive | inactive | 26.1 µM (active) | 26.1 µM (active) | 20.8 µM (active) | inactive | inactive | 26.1 µM (active) | – | – | – | – | – | – | – | – |
| Oc1ccc(-c2ccc(-c3cc(Nc4cccc(CNC5CC5)c4)n[nH]3)cc2)c(O)c1 | – | 14.7 µM (active) | – | 2.33 µM (active) | inactive | inactive | 5.22 µM (active) | 9.27 µM (active) | 5.22 µM (active) | 5.22 µM (active) | 16.5 µM (active) | inactive | inactive | – | – | – |
| FC(F)c1nc2ccccc2n1-c1nc(N2CCOCC2)nc(N2CCOCC2)n1 | – | inactive | 1.47 µM (active) | 0.928 µM (active) | 0.928 µM (active) | – | 1.65 µM (active) | 0.827 µM (active) | 4.65 µM (active) | 8.27 µM (active) | 1.85 µM (active) | 2.35 µM (active) | inactive | 2.93 µM (active) | – | – |
| Cc1nc(NC(=O)N2CCC[C@@H]2C(N)=O)sc1-c1ccnc(C(C)(C)C(F)(F)F)c1 | 16.5 µM (active) | – | – | 5.22 µM (active) | 6.57 µM (active) | – | 5.22 µM (active) | 5.85 µM (active) | 14.7 µM (active) | – | 2.93 µM (active) | 11.8 µM (active) | inactive | – | – | – |
| COC1=C2C[C@@H](C)C[C@H](OC)[C@@H](O)[C@@H](C)C=C(C)[C@H](OC(N)=O)[C@@H](OC)C=CC=C(C)C(=O)NC(=CC1=O)C2=O | 9.27 µM (active) | 1.31 µM (active) | 1.04 µM (active) | 0.928 µM (active) | – | – | 1.31 µM (active) | 0.928 µM (active) | 1.04 µM (active) | 0.928 µM (active) | 2.08 µM (active) | 2.35 µM (active) | inactive | 2.33 µM (active) | – | – |
| COc1cc2ncnc(Nc3cccc(Br)c3)c2cc1OC | – | 3.69 µM (active) | 18.5 µM (active) | 9.27 µM (active) | – | – | 9.27 µM (active) | inactive | inactive | – | – | 20.9 µM (active) | inactive | 11.7 µM (active) | 10.4 µM (active) | – |
| CC(C)(N)c1ccc(-c2nc3ccccc3nc2-c2ccccc2)cc1 | inactive | – | 18.5 µM (active) | 1.47 µM (active) | – | – | inactive | 0.737 µM (active) | inactive | inactive | 1.65 µM (active) | – | – | – | 0.369 µM (active) | – |
| CN[C@H]1[C@@H](O)[C@@H]2O[C@@H]3O[C@H](C)CC(=O)[C@]3(O)O[C@@H]2[C@@H](NC)[C@H]1O | inactive | inactive | inactive | – | – | inactive | inactive | – | inactive | inactive | inactive | – | inactive | – | – | – |
| COC(=O)C=CC(=O)OC | – | inactive | 3.29 µM (active) | 3.29 µM (active) | 13.1 µM (active) | inactive | 4.14 µM (active) | inactive | – | – | 14.7 µM (active) | inactive | inactive | 23.3 µM (active) | inactive | – |
| CCC[C@@H](C=O)NC(=O)[C@H](CC(C)C)NC(=O)[C@H](CC(C)C)NC(=O)OCc1ccccc1 (Cbz-Leu-Leu-[Nva]-aldehyde) | 2.33 µM (active) | 2.08 µM (active) | 1.17 µM (active) | 1.47 µM (active) | 0.827 µM (active) | – | 4.14 µM (active) | 3.29 µM (active) | – | 1.31 µM (active) | 3.69 µM (active) | – | inactive | – | 2.33 µM (active) | – |
| CCN(CC)CCNC(=O)c1c(C)[nH]c(C=C2C(=O)Nc3ccc(F)cc32)c1C | – | – | – | – | 13.5 µM (active) | – | 12 µM (active) | 26.9 µM (active) | 24 µM (active) | 15.1 µM (active) | 26.9 µM (active) | – | inactive | 7.59 µM (active) | – | 17 µM (active) |
| CC1(C)O[C@@H]2C[C@H]3[C@@H]4CCC5=CC(=O)C=C[C@]5(C)[C@@H]4[C@@H](O)C[C@]3(C)[C@]2(C(=O)CO)O1 | – | inactive | – | inactive | inactive | – | inactive | inactive | inactive | inactive | inactive | inactive | inactive | inactive | – | – |
| O=C(NC1CC1)c1cccc(-c2ccc3c(NC(=O)C4CC4)n[nH]c3c2)c1 | – | – | – | 5.85 µM (active) | 11.7 µM (active) | – | inactive | – | – | – | inactive | – | inactive | – | – | – |
